The source of these data is ChEMBL document CHEMBL3988442, “University of Dundee, Small-Polar-MMV Screening Library” (2021).

Out of some 69,000 compounds screened, about 1,000 (1.4%) showed an effect of 50% or more. The entries come from a sample that favours strong results as a whole.

The subject of this test is Leishmania donovani. Kind of test: Leishmania intramacrophage assay. Further details: scale not given: in the data most compounds retested in dose-response had high values. Format: functional, organism-based.

Consider `CC1(C)COCCN1C(=O)CCc1nc(-c2ccncc2)no1`, for which the “Percent Effect” value (30.3 µM, […]) came out at 0.2365%.
Same read-out and setting: the same measure for `CC1CCN(CC(=O)NC2CCN(C(C)c3ccccc3)CC2)CC1.Cl` (stereo not drawn): 0.5624%; for `CCn1ccc(-c2cc(NCCCOc3cccc(C)c3)nc(C)n2)n1`: 7.258%.
As to `COc1ccccc1OCCNCCn1cccn1`, the “Percent Effect” value (30 µM) is recorded as 30.77%.
In the case of `CCn1ccc(-c2cc(NCCCOc3ccccc3C)nc(C)n2)n1`, for the setting “30.3 µM, […]”, the “Percent Effect” value is 56.31%.
Still for that read-out and setting: the same measure for `Cc1ccc(C(=O)N2C[C@@H](N3CCN(C)CC3)[C@H]3OCCC[C@H]32)cn1`: 22.91%.
`CNC(=O)[C@@H]1C[C@H]2CN(Cc3nccs3)C[C@H]2N1C.O=C(O)C(F)(F)F.O=C(O)C(F)(F)F`: the “Percent Effect” value (30 µM, 30.03 µM) is reported as 9.102%.
In the case of `CC1CN(C(=O)c2cc(=O)[nH]c3ccc(F)cc23)CCO1` (stereo not drawn), the “Percent Effect” value (30.3 µM, […]) was -3.043%.
With `CN(C)C[C@@H]1[C@H]2CN(C(=O)c3cc(=O)[nH]c4ccc(F)cc34)C[C@@H]12`, where the note is “30.3 µM, […]”, the “Percent Effect” value is 55.47%.
The same measure, in the same setting: to `CN(C)C[C@H]1C[C@@H](CO)CN(C(=O)c2cc(=O)[nH]c3cc(F)ccc23)C1` belongs 30.17%.
For the compound `CCOC(=O)C1CCN(c2nccc(-n3nc(C)cc3C)n2)CC1`, the “Percent Effect” value (30.3 µM, […]) turned out to be 24.33%.
The same measure, in the same setting: the same measure for `Cc1cnc(N2CC(C(=O)N3CCOCC3)C3(CCOCC3)C2)nc1` (stereo not drawn): 0.6566%.
As for `Cn1ccc(C(=O)N2CCCC(Cc3cccc4ncccc34)C2)n1` (stereo not drawn), under “30 µM, 30.03 µM”, the “Percent Effect” value is 74.08%.
As for `COCCNc1cc(-c2cccc(C(=O)O)c2C)c2cc[nH]c2n1`, where the note is “30.3 µM, […]”, the “Percent Effect” value was found to be 27.05%.
`Cc1cc(C(=O)NCCN2CCCC(C)C2)nn1C(C)(C)C` (stereo not drawn): the “Percent Effect” value (30.3 µM, […]) amounted to 12.01%.
Same read-out and setting: the same measure for `CN(C)C(=O)c1cncnc1-c1ccc(CNC(=O)C2CCCO2)cc1` (stereo not drawn): -46.25%.
As to `O=C1CC2(CCN(CCO)CC2)CN1Cc1cc(F)cc(F)c1`, under “30 µM, 30.03 µM”, the “Percent Effect” value was 24.96%.
Still for that read-out and setting: to `O=C1CC2(CCN(CC3CCOC3)CC2)CN1Cc1cc(F)cc(F)c1` (stereo not drawn) belongs 41.14%.
As for `O=C1CC2(CCN(CC3CC3)CC2)CN1Cc1cc(F)cc(F)c1`, the “Percent Effect” value (30.3 µM, […]) was 59.82%.
The same measure, in the same setting: the same measure for `Cc1cc(C(N)=O)c2c(Br)cccc2n1`: -10.76%; for `CN(C)CC1CN(c2ncnc3ccsc23)CCO1` (stereo not drawn): 16.39%.
With `c1cnn(CC2CN(c3ncnc4[nH]ccc34)CCO2)c1` (stereo not drawn), under “30 µM”, the “Percent Effect” value was found to be 1.835%.
As to `c1nc(N2CCOC(Cn3cncn3)C2)c2sccc2n1` (stereo not drawn), the “Percent Effect” value (30.3 µM, […]) came out at 23.8%.
`Cc1cnn(CC2CN(c3ncnc4[nH]ccc34)CCO2)c1` (stereo not drawn): the “Percent Effect” value (30 µM) is 4.128%.
Consider `c1ccc2c(N3CCOC(Cn4cccn4)C3)ncnc2c1` (stereo not drawn), for which the “Percent Effect” value (30.3 µM, […]) is -0.8022%.
`c1cnn(CC2CN(c3ncnc4sccc34)CCO2)c1` (stereo not drawn): for the setting “30 µM, 30.03 µM”, the “Percent Effect” value was found to be 57.28%.
The same measure, in the same setting: to `Cc1cnn(CC2CN(c3ncnc4ccccc34)CCO2)c1` (stereo not drawn) belongs 53.49%; to `c1cnn(CC2CN(c3ncnc4ccsc34)CCO2)c1` (stereo not drawn), 45.92%.
On the same count and under the same terms, the same measure for `Cc1cnn(CC2CN(c3ncnc4ccsc34)CCO2)c1` (stereo not drawn): 66.34%.
`Cc1nc2cc(C(=O)N(CCC#N)CC3CCCO3)ccc2[nH]1` (stereo not drawn): the “Percent Effect” value (30.3 µM, […]) came to 5.976%.
As for `Cc1nn(C)c(C)c1OCC(=O)NCC(O)Cc1ccccc1` (stereo not drawn), the “Percent Effect” value (30.3 µM, […]) is listed as -11.07%.
`CC(C)(C)CC(=O)NS(=O)(=O)c1ccc(F)cc1C(F)(F)F`: the “Percent Effect” value (30.3 µM, […]) turned out to be 3.58%.
Regarding `CNS(=O)(=O)c1ccc(C(=O)N2CCCC2c2ccccc2C)o1` (stereo not drawn), the “Percent Effect” value (30 µM) is 17.32%.
With `O=C(Cn1ccc2sccc2c1=O)NCCCc1ccccc1`, for the setting “30.3 µM, […]”, the “Percent Effect” value came out at 1.811%.
Still for that read-out and setting: to `Cc1cccc(CN2CCCC3(CCN(CC(=O)N(C)C)C3=O)C2)n1.O=C(O)C(F)(F)F` (stereo not drawn) belongs -21.17%; to `Cc1ccc(C(=O)Nc2ccc3c(c2)N(C)CCN(C)C3)c(=O)[nH]1`, 4.534%; to `NC1(CN2CCCCC2)CCCCC1`, -14.65%.
On the same count and under the same terms, the same measure for `Cc1nc(CN2CCCn3c(nc(Cn4cncn4)cc3=O)C2)cs1.O=C(O)C(F)(F)F`: 16.7%.
In the case of `CNC(=O)Cc1n[nH]c(-c2cncc(Br)c2)n1`, the “Percent Effect” value (30.3 µM, […]) was -1.104%.
On to `CCOC(=O)Cc1n[nH]c(-c2cncc(Br)c2)n1`, for which the “Percent Effect” value (30.3 µM, […]) was found to be 100.5%.
`CCNC(=O)Cc1n[nH]c(-c2cncc(Br)c2)n1`: the “Percent Effect” value (30.3 µM, […]) is listed as -72.67%.
For `Cc1oncc1C(=O)N1CCC(O)(CN2CCOCC2)C(C)(C)C1` (stereo not drawn), the “Percent Effect” value (30.3 µM, […]) was 22.16%.
The same measure, in the same setting: to `COc1cccc(CN(C)Cc2nc3c(cnn3C)c(=O)[nH]2)c1OC` belongs -6.431%; to `COc1cc(NC2CCN(C3CCS(=O)(=O)CC3)CC2)ncn1`, 36.7%; to `Cc1nc2[nH]cnc(Nc3ccn(C)n3)c-2n1`, -6.289%.
Same read-out and setting: to `Cc1nc2[nH]cnc(Nc3cnn(C)c3)c-2n1` belongs 10.52%; to `Cc1nc2[nH]cnc(Nc3cc(C)n(C)n3)c-2n1`, 75.58%.
Consider `CCSCCC(=O)Nc1ncn(CC(=O)NCc2ccccc2)n1`, for which, where the note is “30 µM, 30.03 µM”, the “Percent Effect” value is listed as 19.14%.
Regarding `O=C(c1c2c(N3CCOCC3)ncnc2n2ccccc12)N1CCCC1`, the “Percent Effect” value (30.3 µM, […]) was determined as 16.59%.
On the same count and under the same terms, the same measure for `CN(C)CCN1CCOCC2(CCCN(C(=O)c3ccoc3)C2)C1.O=C(O)C(F)(F)F.O=C(O)C(F)(F)F` (stereo not drawn): 9.003%.
For the compound `Cc1cc2cc(CNC3CCN(CC4CCOC4)CC3)oc2cc1C` (stereo not drawn), the “Percent Effect” value (30.3 µM, […]) worked out at 70.06%.
Same read-out and setting: the same measure for `Cc1cc2cc(CNC3CCN(CC(=O)N(C)C)CC3)oc2cc1C`: 25.29%; for `Cc1cc2cc(CNC3CCN(S(C)(=O)=O)CC3)oc2cc1C`: 23.07%.
Same read-out and setting: the same measure for `CN(C)S(=O)(=O)c1ccc(-c2nc(C#N)c(NC3CCCCC3)o2)o1`: 54.54%; for `CN(C)S(=O)(=O)c1ccc(-c2nc(C#N)c(NC3CC3)o2)o1`: 20.5%; for `Cc1oc(-c2nc(C#N)c(NC3CC3)o2)cc1S(=O)(=O)N1CCCC1`: 1.943%.
The same measure, in the same setting: the same measure for `CC(C)Nc1oc(-c2ccc(S(=O)(=O)N(C)C)o2)nc1C#N`: 16.53%; for `CN(C)S(=O)(=O)c1ccc(-c2nc(C#N)c(NC(C)(C)C)o2)o1.Cl`: 70.96%.
Take `CNc1oc(-c2ccc(S(=O)(=O)N(C)C)o2)nc1C#N`: the “Percent Effect” value (30.3 µM, […]) is given as -4.203%.
Regarding `Cc1ccc(N2C[C@H](C(=O)N3CCOCC3)[C@@H]3CCO[C@@H]3C2)nn1`, the “Percent Effect” value (30.3 µM, […]) was 10.85%.
Turning to `O=C(O)C(F)(F)F.c1csc(CN2CCn3c(Cn4cncn4)cnc3C2)n1`, the “Percent Effect” value (30 µM, 30.03 µM) came to 0.7173%.
As to `CC(C)(C)c1noc(CCCC(=O)N2CCCC(c3ccn[nH]3)C2)n1` (stereo not drawn), where the note is “30.3 µM, […]”, the “Percent Effect” value is -44.28%.
Regarding `COc1cc(S(=O)(=O)N2CCCc3ccccc32)cc(C(=O)O)c1OC`, the “Percent Effect” value (30 µM, 30.03 µM) was determined as 1.897%.
